Active and inactive are the calls of the source.
Columns and labels:
[1] = test system: Plasmodium falciparum Sir2 (PF13_0152, Sir2A); assay: pfSir2 binders on small-molecule microarrays, primary screen, biochemical, small-molecule microarray, 635 nm fluorescence (AID 1098); settings: small-molecule microarray binding, fluorescence 635 nm; higher = more signal;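 note: score merges spot fluorescence intensity with its signal-to-noise ratio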
[2] = small-molecule microarray binders of probe aDKK1, primary screen, biochemical, biotinylated probe, 635/667 nm fluorescence (AID 1099); settings: higher = more signal;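 note: score merges 667nm spot fluorescence with signal to noise across triplicate slides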
[3] = small-molecule microarray binders of probe aCHRDL2, primary screen, biochemical, biotinylated probe, 635/667 nm fluorescence (AID 1100); settings: higher = more signal
[4] = splicing luciferase reporter signal modulators, primary screen, spliceosome inhibition project, cell-based, HEK293, splice +/- reporter (AID 1101); settings: luminescence, 24 h, higher = more signal, called active from +8 up or from −8 down;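 note: HEK293 cells carrying a splicing-competent luciferase reporter gene; test concentration not given here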
[5] = biological target: Fibroblast growth factor 10 (Homo sapiens) (UniProt O15520); assay: FGF10 binders on small-molecule microarrays, primary screen, biochemical, small-molecule microarray, 635 nm fluorescence (AID 1102); settings: FGF10 binding, fluorescence 635 nm, higher = more signal
[6] = test system: glycogen synthase kinase-3 (GSK3A per assay name; protocol says GSK3B); assay: GSK3 binders on small-molecule microarrays, primary screen, biochemical, small-molecule microarray, 635 nm fluorescence, GSK3A (AID 1103); settings: small-molecule microarray binding, fluorescence 635 nm; higher = more signal; note: the record names both GSK3A and GSK3B
[7] = biological target: Epidermal growth factor receptor (Homo sapiens) (UniProt P00533); assay: EGFR binders on small-molecule microarrays, primary screen, biochemical, small-molecule microarray, 635 nm fluorescence (AID 1104); settings: EGFR binding, higher = more signal;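 note: score merges 667 nm emission intensity with spot signal to noise over triplicate slides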
[8] = biological target: Follistatin-related protein 3 (Homo sapiens) (UniProt O95633); assay: FSTL3 binders on small-molecule microarrays, primary screen, biochemical, small-molecule microarray, 635 nm fluorescence (AID 1105); settings: FSTL3 binding, higher = more signal;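 note: score merges emission near 667 nm and signal to noise per printed spot across three slides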
[9] = biological target: Dickkopf-related protein 1 (Homo sapiens) (UniProt O94907); assay: DKK1 binders on small-molecule microarrays, primary screen, biochemical, small-molecule microarray, 635 nm fluorescence scan (AID 1106); settings: DKK1 binding, higher = more signal;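 note: score merges emission near 667 nm with signal to noise over three replicate slides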
[10] = test system: Inhibin beta A chain (activin A); assay: INHBA (activin A) binders on microarrays, primary screen, biochemical, small-molecule microarray, 635 nm fluorescence scan (AID 1107); settings: small-molecule microarray binding, higher = more signal;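 note: mouse activin A protein probed at 4.33 µg/mL on printed slides; score merges bound-protein fluorescence near 667 nm with spot signal-to-noise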
[11] = test system: Human papillomavirus type 1a protein E7 (residues 44-93); assay: HPV1a E7 fragment binders on microarrays, primary screen, biochemical, small-molecule microarray, residues 44-93, 635 nm fluorescence (AID 1108); settings: small-molecule microarray binding, fluorescence 635 nm; higher = more signal;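 note: E7 fragment applied at 1 µg/mL in TBST for 1 h at 4 C; score combines spot fluorescence with its signal to noise ratio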
[12] = modulators of HCV replicon luciferase signal, primary screen, HCV replication inhibitor project, Huh7 cells, luciferase reporter (AID 1109); settings: 48 h, higher = more signal;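 note: huh7 hepatoma cells harbouring a luciferase neomycin HCV replicon reporter; luciferase luminescence as measure of HCV replicon replication; test concentration not given here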
[13] = biological target: Left-right determination factor 2 (Homo sapiens) (UniProt O00292); assay: LEFTY2 binders on small-molecule microarrays, primary screen, biochemical, small-molecule microarray, 635 nm fluorescence scan (AID 1110); settings: LEFTY2 binding, higher = more signal
[14] = biological target: Calmodulin-1 (Homo sapiens) (UniProt P0DP23); assay: CALM1 binders on microarrays, EGTA buffer, profiling panel, biochemical, small-molecule microarray, Cy5-labelled CALM1 (AID 1111); settings: Cy5-CALM1 binding fluorescence, higher = more signal;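 note: labelled calmodulin applied in Tris saline Tween buffer holding calcium plus EGTA and DTT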
[15] = biological target: Calmodulin-1 (Homo sapiens) (UniProt P0DP23); assay: calcium-bound CALM1 binders on microarrays, profiling panel, artefact control for SMM control-protein annotation, biochemical, small-molecule microarray, Cy5-labelled CALM1, plus calcium (AID 1112); settings: Cy5-CALM1 binding fluorescence, higher = more signal;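 note: score merges spot fluorescence with signal to noise from triplicate slides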
[16] = small-molecule microarray binders of probe aWnt5a, primary screen, biochemical, biotinylated probe, 635/667 nm fluorescence (AID 1113); settings: higher = more signal;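 note: score merges 667 nm fluorescence intensity with signal-to-noise per printed feature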
[17] = small-molecule microarray binders of probe aShh, primary screen, biochemical, biotinylated probe, 635/667 nm fluorescence (AID 1114); settings: higher = more signal;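 note: probe is biotin-labelled aShh protein from a stem cell growth factor screen; measures binding of labelled protein to compounds printed on the slide; score merges feature fluorescence at 667 nm with signal-to-noise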
[18] = small-molecule microarray binders of probe aNog, primary screen, biochemical, biotinylated probe, 635/667 nm fluorescence (AID 1115); settings: higher = more signal;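 note: probe is biotinylated aNog protein used at 0.15 µg/mL for 1 h at 4 C; z-score combines 667 nm fluorescence of each spot with its signal to noise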
[19] = biological target: Torsin-1A-interacting protein 1 (Homo sapiens) (UniProt Q5JTV8); assay: LAP1 binders from COS7 cell lysate, primary screen, small-molecule microarray, 635/667 nm fluorescence (AID 1116); settings: COS7-hLAP1 lysate binding, 635 nm fluorescence, higher = more signal
[20] = biological target: Alpha-bungarotoxin (Bungarus multicinctus) (UniProt P60615); assay: alpha-bungarotoxin binders on microarray, profiling panel, artefact control for SMM control protein annotation, biochemical, small-molecule microarray, Alexa647 label, 635/667 nm fluorescence (AID 1117); settings: alpha-BTX-A647 binding fluorescence, higher = more signal
Alpha-bungarotoxin (Bungarus multicinctus), sequence (P60615 whole entry, looked up): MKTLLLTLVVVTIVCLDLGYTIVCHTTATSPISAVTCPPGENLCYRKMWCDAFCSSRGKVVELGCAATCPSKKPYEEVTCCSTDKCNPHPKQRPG

Dickkopf-related protein 1 (Homo sapiens), sequence (O94907 whole entry, looked up): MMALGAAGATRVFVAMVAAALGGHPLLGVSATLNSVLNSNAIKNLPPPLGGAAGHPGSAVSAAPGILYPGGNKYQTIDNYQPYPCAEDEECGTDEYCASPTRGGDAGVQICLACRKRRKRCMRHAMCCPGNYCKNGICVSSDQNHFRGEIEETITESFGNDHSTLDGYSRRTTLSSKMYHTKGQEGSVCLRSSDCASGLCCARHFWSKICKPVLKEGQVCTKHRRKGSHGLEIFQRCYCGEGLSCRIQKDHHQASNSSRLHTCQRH
Fibroblast growth factor 10 (Homo sapiens), sequence (O15520 whole entry, looked up): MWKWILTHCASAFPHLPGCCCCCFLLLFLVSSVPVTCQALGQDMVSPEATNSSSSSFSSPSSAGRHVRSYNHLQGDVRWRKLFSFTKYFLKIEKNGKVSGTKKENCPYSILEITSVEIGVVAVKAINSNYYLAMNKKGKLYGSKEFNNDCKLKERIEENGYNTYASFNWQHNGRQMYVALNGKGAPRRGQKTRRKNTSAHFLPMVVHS
Torsin-1A-interacting protein 1 (Homo sapiens), sequence (Q5JTV8 whole entry, looked up): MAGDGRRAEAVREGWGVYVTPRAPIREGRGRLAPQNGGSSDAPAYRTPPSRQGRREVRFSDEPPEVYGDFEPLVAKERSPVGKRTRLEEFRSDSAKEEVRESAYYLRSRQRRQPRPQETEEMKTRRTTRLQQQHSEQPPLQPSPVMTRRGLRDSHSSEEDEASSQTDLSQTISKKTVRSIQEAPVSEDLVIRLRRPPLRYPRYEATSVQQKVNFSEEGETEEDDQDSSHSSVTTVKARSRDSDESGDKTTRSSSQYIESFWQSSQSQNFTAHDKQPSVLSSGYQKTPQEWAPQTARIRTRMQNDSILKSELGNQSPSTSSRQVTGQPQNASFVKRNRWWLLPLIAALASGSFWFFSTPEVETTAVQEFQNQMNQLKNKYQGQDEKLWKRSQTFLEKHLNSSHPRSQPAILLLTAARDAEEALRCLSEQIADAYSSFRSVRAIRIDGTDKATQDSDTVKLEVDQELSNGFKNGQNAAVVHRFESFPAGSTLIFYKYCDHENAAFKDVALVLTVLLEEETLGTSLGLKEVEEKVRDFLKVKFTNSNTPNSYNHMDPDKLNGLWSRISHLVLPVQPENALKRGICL
Epidermal growth factor receptor (Homo sapiens), sequence (P00533 whole entry, looked up): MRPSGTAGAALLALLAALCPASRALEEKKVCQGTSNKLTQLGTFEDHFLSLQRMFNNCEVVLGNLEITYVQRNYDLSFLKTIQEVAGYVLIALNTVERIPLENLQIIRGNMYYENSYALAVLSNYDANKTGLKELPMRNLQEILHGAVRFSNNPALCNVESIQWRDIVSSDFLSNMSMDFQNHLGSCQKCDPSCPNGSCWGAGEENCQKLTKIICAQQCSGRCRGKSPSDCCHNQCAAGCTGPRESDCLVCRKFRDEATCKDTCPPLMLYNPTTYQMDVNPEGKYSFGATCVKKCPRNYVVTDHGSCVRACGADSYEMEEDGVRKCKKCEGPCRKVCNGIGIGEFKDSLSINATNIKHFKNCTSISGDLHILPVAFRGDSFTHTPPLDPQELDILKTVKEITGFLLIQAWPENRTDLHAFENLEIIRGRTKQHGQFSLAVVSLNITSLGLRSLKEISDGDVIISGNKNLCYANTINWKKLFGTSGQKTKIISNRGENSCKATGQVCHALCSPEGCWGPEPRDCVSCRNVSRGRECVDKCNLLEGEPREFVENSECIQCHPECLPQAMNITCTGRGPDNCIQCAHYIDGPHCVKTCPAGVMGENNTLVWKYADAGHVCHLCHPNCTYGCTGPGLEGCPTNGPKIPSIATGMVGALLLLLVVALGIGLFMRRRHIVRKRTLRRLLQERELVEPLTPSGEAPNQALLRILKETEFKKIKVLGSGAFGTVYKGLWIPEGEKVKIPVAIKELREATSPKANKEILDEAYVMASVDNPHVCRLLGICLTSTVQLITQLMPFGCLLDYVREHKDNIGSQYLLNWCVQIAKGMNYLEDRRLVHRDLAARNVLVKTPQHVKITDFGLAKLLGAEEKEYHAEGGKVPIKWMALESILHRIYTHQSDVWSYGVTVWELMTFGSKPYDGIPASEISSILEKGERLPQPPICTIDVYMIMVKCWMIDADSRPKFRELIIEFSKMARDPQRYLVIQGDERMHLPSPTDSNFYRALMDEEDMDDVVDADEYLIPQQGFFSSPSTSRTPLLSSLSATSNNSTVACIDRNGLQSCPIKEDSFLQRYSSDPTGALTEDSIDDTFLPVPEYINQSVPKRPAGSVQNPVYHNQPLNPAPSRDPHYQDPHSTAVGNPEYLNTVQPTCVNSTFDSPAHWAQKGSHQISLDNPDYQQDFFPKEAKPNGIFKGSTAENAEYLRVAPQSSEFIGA
Left-right determination factor 2 (Homo sapiens), sequence (O00292 whole entry, looked up): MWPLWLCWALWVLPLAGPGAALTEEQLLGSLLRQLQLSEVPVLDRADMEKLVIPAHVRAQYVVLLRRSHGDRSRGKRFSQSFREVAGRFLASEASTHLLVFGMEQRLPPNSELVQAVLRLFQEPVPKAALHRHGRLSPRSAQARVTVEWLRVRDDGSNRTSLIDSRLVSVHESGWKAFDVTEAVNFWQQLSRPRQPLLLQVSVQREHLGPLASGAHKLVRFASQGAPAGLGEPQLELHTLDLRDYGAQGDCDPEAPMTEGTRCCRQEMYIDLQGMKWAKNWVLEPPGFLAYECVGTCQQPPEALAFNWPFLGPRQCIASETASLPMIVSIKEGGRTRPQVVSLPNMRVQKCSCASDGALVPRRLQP
Follistatin-related protein 3 (Homo sapiens), sequence (O95633 whole entry, looked up): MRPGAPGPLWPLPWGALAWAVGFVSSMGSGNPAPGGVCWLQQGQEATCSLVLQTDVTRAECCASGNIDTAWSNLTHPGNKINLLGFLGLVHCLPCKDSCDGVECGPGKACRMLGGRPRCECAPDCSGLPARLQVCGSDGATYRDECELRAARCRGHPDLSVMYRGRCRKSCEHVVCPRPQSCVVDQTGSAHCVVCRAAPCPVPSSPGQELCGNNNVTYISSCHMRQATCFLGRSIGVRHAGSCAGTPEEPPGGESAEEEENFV

SMILES	composite z-score [1]	composite z-score [2]	composite z-score [3]	z-score [4]	composite z-score [5]	composite z-score [6]	composite z-score [7]	composite z-score [8]	composite z-score [9]	composite z-score [10]	composite z-score [11]	z-score [12]	composite z-score [13]	composite z-score [14]	composite z-score [15]	composite z-score [16]	composite z-score [17]	composite z-score [18]	composite z-score [19]	composite z-score [20]
CC[C@H]1C2=C3C(CC[C@H]4C(OC)OC[C@](C)([C@@H]34)N(C(=O)OC(C)(C)C)C2)C(CO)C1CO (stereo not given in full)	0.593	1.54	1.6	-0.715 (inactive)	0.754	1.16	0.194	1.07	-0.212	0.828	1.37	-0.996	0.221	2.27	1.38	0.379	-0.349	-0.128	2.23	1.33
CCOC(=O)C[C@H]1[C@H](OC(=O)c2ccccc2-c2ccccc2)[C@@H](NC(=O)c2ccc(-c3ccccc3)cc2)c2cc(OCCCO)ccc2N1C(=O)Cc1ccc(OC)cc1	-0.0957	-0.394	-0.44	-0.288 (inactive)	0.295	-0.189	0.147	0.38	0.428	0.701	0.295	-2.04	0.462	-0.203	-0.499	-0.111	-0.0626	-0.31	-0.0098	0.322
CO[C@]12C=C(Br)[C@@H](C[C@@H]1c1ccccc1)[C@@]1(CO1)C2=O	0.165	-0.301	-0.708	-0.0249 (inactive)	0.342	0.497	0.496	0.615	0.791	0.737	-0.468	-2.97	0.36	-0.264	-0.533	-0.0125	-0.0146	0.0256	-0.161	-0.3
Cc1ccc(S[C@]2(C(=O)NC(C)C)CC(=O)N(Cc3cc(C(F)(F)F)cc(C(F)(F)F)c3)[C@@H]2c2ccc(CO)cc2I)cc1	-0.602	0.0628	0.892	-0.181 (inactive)	-0.816	-0.504	-1.36	-0.923	-1.27	-0.748	0.785	-0.563	-0.832	-0.502	-0.384	-0.132	0.0815	-0.036	-0.596	0.57
COCCCNC(=O)[C@@H]1c2ccccc2C(=O)N(CC23CC4CC(CC(C4)C2)C3)[C@H]1c1ccc(CO)cc1	0.0881	0.884	0.97	-1.1 (inactive)	0.37	0.623	0.215	0.296	0.427	0.911	0.666	-1.57	-0.191	0.879	0.803	-0.0405	0.778	0.0051	0.926	0.253
COCCOC(=O)N1C(=O)[C@@]2(c3cc(C#CCCO)ccc31)[C@H](c1ccc(O)cc1)N1[C@H](c3ccccc3)[C@H](c3ccccc3)OC(=O)[C@H]1[C@@H]2C(=O)Nc1nc2ccccc2s1	0.762	-0.0965	-0.148	-1.13 (inactive)	1.33	1.32	0.562	1.44	0.685	0.364	1.37	0.688	0.704	0.207	-0.567	-0.0256	-0.167	-0.223	0.234	1.46
CCCCCCc1nc(-c2cc(C)c(OC)c(C)c2)cc2c1[Si](C(C)C)(C(C)C)O[C@H]2c1ccccc1	-0.717	-0.268	0.122	0.399 (inactive)	-0.915	-0.849	-0.394	-0.677	-0.302	0.621	-0.57	0.115	-0.607	-0.482	0.244	-0.197	0.0278	-0.0755	-0.872	0.117
COC(=O)c1ccc(C#CC(NP(=O)(c2ccccc2)c2ccccc2)c2ccccc2)cc1 (stereo not given)	-0.179	1.2	1.38	5.42 (inactive)	0.847	-0.245	1.77	1.7	0.567	1.76	1.39	-0.173	-0.34	1.92	0.863	0.0381	-0.519	1.59	0.403	2.89
C=CCN1C(=O)[C@]2(O[C@H](CCn3cc(CCO)nn3)[C@@H]([Si](C)(C)c3ccc(OC)cc3)[C@@H]2C)c2cc(NC(=O)c3ccc(OC)cc3)ccc21	0.799	0.717	0.794	0.0559 (inactive)	0.515	1.23	0.384	0.876	0.863	1.63	1.09	-3.44	0.774	0.289	0.336	-0.124	0.166	0.188	0.573	1.19
O=C1OCC=C[C@H]2OC34C=CCN(Cc5ccccc5)C(=O)[C@H]3N(CCO)C(=O)[C@@H]4[C@@H]12 (stereo not given in full)	1.89	-0.227	0.679	-0.632 (inactive)	-1.09	-1.46	-0.435	-0.596	-0.965	0.0484	0.257	-0.877	-0.864	-0.289	0.822	-0.144	-0.134	-0.182	-0.459	-0.38
COc1ccc([Si](C)(C)[C@H]2[C@H](CC(=O)N(CCO)Cc3ccccc3)O[C@@]3(C(=O)N(C)c4ccccc43)[C@@H]2C)cc1	0.624	-0.29	-0.519	-1.44 (inactive)	1.19	0.25	0.631	0.996	1.05	0.92	1.3	-3.22	0.664	-0.416	-0.398	-0.0182	-0.141	-0.52	0.188	0.238
CCC#CCN(Cc1ccccc1Br)[C@H](/C=C/c1ccccc1)[C@@H](O)Cc1ccccc1	0.193	0.0099	1.28	-1.89 (inactive)	-0.89	-0.688	-1.53	-1.81	-1.6	1.05	-0.0687	-2.58	-0.635	-0.481	0.402	-0.152	-0.138	-0.326	-0.613	-0.0441
CC(C)[Si]1(C(C)C)O[C@@H](c2ccccc2)c2cc(C3CC3)nc(-c3ccc(Oc4ccccc4)cc3)c21	-1.25	-0.105	-0.037	-0.961 (inactive)	-0.318	-0.343	-0.0891	-0.489	-0.159	0.513	-0.266	-0.176	-0.436	-0.395	0.89	-0.0758	-0.214	-0.158	0.0613	-0.789
C=CCOC(=O)[C@@H]1[C@H]2C(=O)O[C@H](c3ccccc3)[C@H](c3ccccc3)N2[C@H](c2ccc(OCCOC(=O)[C@H]3C[C@H]4C(=O)N5CCC[C@H]5C(=O)N4[C@H]3c3ccc(O)cc3)cc2)[C@@]12C(=O)Nc1ccccc12	1.04	0.264	0.573	-1.3 (inactive)	0.883	1.18	0.689	1.34	0.921	0.668	-0.747	-1.31	0.382	1.27	0.699	0.0047	0.14	0.305	0.87	1.33
CN1C(=O)C2C=CC(C(O)c3ccc(N(C)C)cc3)N(Nc3ccc([N+](=O)[O-])cc3[N+](=O)[O-])C2C1=O (stereo not given)	1.27	1.17	0.33	1.16 (inactive)	0.887	1.2	0.737	1.2	0.137	1.49	0.501	-0.353	0.371	0.49	0.697	0.055	0.446	1.7	1	0.988
C=C(CCCC)/C(=C/C[C@@H](OC(=O)c1ccncc1)c1cccc(OCCO)c1)c1cc(C(=O)OC)ccc1OC	0.953	-0.0661	0.273	0.151 (inactive)	0.74	0.764	0.53	0.933	0.438	0.482	-0.414	-2.29	0.725	0.652	-0.732	-0.143	-0.138	-0.452	0.344	1.21
O=C1c2ccccc2[C@](Cc2ccccc2I)(C(=O)NCC(F)(F)F)[C@H](c2ccc(CO)cc2)N1Cc1ccccc1C(F)(F)F	0.795	-0.582	-0.243	0.133 (inactive)	0.222	0.926	0.106	0.523	0.0221	-0.33	0.517	-0.326	0.13	1.47	0.296	-0.149	0.164	-0.0101	0.857	0.449
CC(C)[Si](OCC[C@H]1O[C@]2(C(=O)N(Cc3ccccc3)c3ccccc32)[C@@H](C)[C@@H]1[Si](C)(C)O)(C(C)C)C(C)C	0.54	-0.0907	-0.0768	0.467 (inactive)	-0.189	-0.922	-0.102	-0.0398	0.0477	0.438	0.161	-1.22	-0.261	0.214	0.3	-0.216	0.0204	0.0073	0.153	-0.513
O=C(NCc1ccccc1)[C@@]1(Cc2ccccc2)COC(c2ccc(OCCCO)cc2)=N1	0.838	0.599	1.06	-0.13 (inactive)	0.117	0.0562	-0.705	-0.641	-0.715	0.578	1.4	-3.29	-0.702	0.588	0.687	-0.128	-0.0337	0.597	1.57	1.71
COc1ccc(C(=O)Nc2ccc(CN3C(=O)[C@]4(O[C@H](CCn5cc(CCO)nn5)[C@@H]([Si](C)(C)c5ccc(OC)cc5)[C@@H]4C)c4ccccc43)cc2)cc1	0.814	0.3	0.589	5.66 (inactive)	0.898	1.03	0.958	-0.106	-0.0456	1.11	1.05	-5.06	0.465	0.62	-0.0683	0.0857	0.199	-0.363	0.793	1.31

— PubChem BioAssay
